This passage reports growth yield results from the supplement of paper PMC8007513.

Counter-ions that a name gives are not always drawn. ± gives the standard error. The campaign covered roughly 1,300 compounds. About 130 (10%) showed an effect of 50% or more. This is one part of a sample in which strong results are shown more often than they occur.

For this experiment, the system named is Trichoderma virens ATCC 9645. Kind of experiment: growth yield (OD600) with compound + IPBC relative to untreated control; higher = less growth inhibition. Particulars: compound concentration: 100 uM, IPBC concentration: 200 ng/ml. In outline:
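A biocide at 200 ng ml^−1 was co-applied to some wells, and library compounds were present in all test wells at 100 μM final. The wells held 100 μl of Trichoderma virens ATCC 9645 spores at 15,000 spores ml^−1 in potato dextrose broth, grown at 30 °C in 96-well plates, with OD600 read at 40 h and 72 h. Results are relative growth against the control without either agent, averaged across duplicate screens.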

Take `CC(C(=O)O)c1ccc(C(=O)c2ccccc2)s1` (stereo not given) [Tiaprofenic acid] + CCCCNC(=O)OCC#CI [3-iodo-2-propynyl butylcarbamate (IPBC)]: the growth yield reads like this: (40 h) 77.83 ± 0.32%; (72 h) 83.38 ± 0.32%.
Taken in the same sequence, the figures for `CCCCN(CCCC)CCC(O)c1cc2c(Cl)cc(Cl)cc2c2cc(C(F)(F)F)ccc12` (stereo not given) [Halofantrine hydrochloride] + CCCCNC(=O)OCC#CI [3-iodo-2-propynyl butylcarbamate (IPBC)] were 13.8 ± 0.16% and 7.66 ± 1.1%.
For `CCN1CCCC(OC(=O)C(c2ccccc2)c2ccccc2)C1` (stereo not given) [Piperidolate hydrochloride] + CCCCNC(=O)OCC#CI [3-iodo-2-propynyl butylcarbamate (IPBC)], the growth yield by setting is: (40 h) 85.5 ± 1.6%; (72 h) 94.08 ± 0.73%.
Take `CC[C@@]1([C@@H]2O[C@@H]([C@H]3O[C@@](O)(CO)[C@H](C)C[C@@H]3C)C[C@@H]2C)CC[C@H]([C@]2(C)CC[C@]3(C[C@H](O)[C@@H](C)[C@@H]([C@@H](C)[C@@H](OC)[C@H](C)C(=O)O)O3)O2)O1` [Monensin sodium salt] + CCCCNC(=O)OCC#CI [3-iodo-2-propynyl butylcarbamate (IPBC)]: the growth yield reads like this: (40 h) 79.4 ± 9.8%; (72 h) 89.6 ± 9.2%.
Taken in the same sequence, the figures for `CC(Cc1cccc(C(F)(F)F)c1)NCCOC(=O)c1ccccc1` (stereo not given) [Benfluorex] + CCCCNC(=O)OCC#CI [3-iodo-2-propynyl butylcarbamate (IPBC)] were 56.4 ± 1.8% and 81.8 ± 1.5%.
The corresponding values for `Cc1cccc(Nc2ccncc2S(=O)(=O)NC(=O)NC(C)C)c1` [Torsemide] + CCCCNC(=O)OCC#CI [3-iodo-2-propynyl butylcarbamate (IPBC)] are 95.3% and 114 ± 17%.
In the case of `CNCC[C@@H](Oc1cccc2ccccc12)c1cccs1` [(R)-Duloxetine hydrochloride] + CCCCNC(=O)OCC#CI [3-iodo-2-propynyl butylcarbamate (IPBC)], the growth yield by setting is: (40 h) 61.6 ± 3.8%; (72 h) 90.3 ± 0.1%.
Taken in the same sequence, the figures for `O=C(O)CCCC[C@@H]1SC[C@@H]2NC(=O)N[C@@H]21` [Biotin] + CCCCNC(=O)OCC#CI [3-iodo-2-propynyl butylcarbamate (IPBC)] were 85.3 ± 3.3% and 91.03 ± 0.84%.
Taken in the same sequence, the figures for `C=C1C[C@@H]2[C@H](CC[C@]3(C)C(=O)CC[C@@H]23)[C@@]2(C)C=CC(=O)C=C12` [Exemestane] + CCCCNC(=O)OCC#CI [3-iodo-2-propynyl butylcarbamate (IPBC)] were 63.5 ± 0.64% and 77.6 ± 1.5%.
The corresponding values for `CCOc1cc(CC(=O)N[C@@H](CC(C)C)c2ccccc2N2CCCCC2)ccc1C(=O)O` [Repaglinide] + CCCCNC(=O)OCC#CI [3-iodo-2-propynyl butylcarbamate (IPBC)] are 104 ± 7.3% and 104 ± 4.8%.
Regarding `CN1CCN(C(c2ccccc2)c2ccc(Cl)cc2)CC1` (stereo not given) [Chlorcyclizine hydrochloride] + CCCCNC(=O)OCC#CI [3-iodo-2-propynyl butylcarbamate (IPBC)], the growth yield by setting is: (40 h) 76.9 ± 1.6%; (72 h) 91.6 ± 2.6%.
Turning to `CN1CCCN(C(c2ccccc2)c2ccc(Cl)cc2)CC1` (stereo not given) [Homochlorcyclizine dihydrochloride] + CCCCNC(=O)OCC#CI [3-iodo-2-propynyl butylcarbamate (IPBC)], the growth yield (40 h) was found to be 58.5 ± 2.2% and the growth yield (72 h) turned out to be 89.9 ± 1.6%.
Take `Cc1cccc(CN2CCN(C(c3ccccc3)c3ccc(Cl)cc3)CC2)c1` (stereo not given) [Meclozine dihydrochloride] + CCCCNC(=O)OCC#CI [3-iodo-2-propynyl butylcarbamate (IPBC)]: the growth yield by setting is: (40 h) 3.02 ± 1.1%; (72 h) 3.78 ± 0.63%.
The corresponding values for `O=C(Nc1ccccc1)OCC(CN1CCCCC1)OC(=O)Nc1ccccc1` (stereo not given) [Diperodon hydrochloride] + CCCCNC(=O)OCC#CI [3-iodo-2-propynyl butylcarbamate (IPBC)] are 77.4 ± 4.3% and 96.9 ± 1.7%.
`CCC1(c2cccc(O)c2)CCCCN(C)C1` (stereo not given) [Meptazinol hydrochloride] + CCCCNC(=O)OCC#CI [3-iodo-2-propynyl butylcarbamate (IPBC)]: the growth yield is 89.7 ± 3.6% (40 h) and 92.5 ± 2.7% (72 h).
The corresponding values for `O=C(O)c1cn(-c2ccc(F)cc2)c2cc(N3CCNCC3)c(F)cc2c1=O` [Sarafloxacin] + CCCCNC(=O)OCC#CI [3-iodo-2-propynyl butylcarbamate (IPBC)] are 81.2 ± 6.8% and 98.2 ± 5.5%.
`O=c1[nH]c2ccccc2n1CCCN1CCC(n2c(=O)[nH]c3cc(Cl)ccc32)CC1` [Domperidone] + CCCCNC(=O)OCC#CI [3-iodo-2-propynyl butylcarbamate (IPBC)]: the growth yield was determined as 63.5 ± 2.9% (40 h) and 91.8 ± 2.4% (72 h).
Taken in the same sequence, the figures for `O=C1NCCN1CCN1CCC(c2cn(-c3ccc(F)cc3)c3ccc(Cl)cc23)CC1` [Sertindole] + CCCCNC(=O)OCC#CI [3-iodo-2-propynyl butylcarbamate (IPBC)] were 5.24 ± 0.79% and 3.46 ± 0.1%.
As to `CCNCC(O)c1cccc(O)c1` (stereo not given) [Etilefrine hydrochloride] + CCCCNC(=O)OCC#CI [3-iodo-2-propynyl butylcarbamate (IPBC)], the growth yield stood at 96.9 ± 3.5% (40 h) and 98.1 ± 2.4% (72 h).
Taken in the same sequence, the figures for `CC(=O)OCC(=O)[C@@]1(O)CC[C@H]2[C@@H]3CCC4=CC(=O)C=C[C@]4(C)[C@@]3(F)[C@@H](O)C[C@@]21C` [Isoflupredone acetate] + CCCCNC(=O)OCC#CI [3-iodo-2-propynyl butylcarbamate (IPBC)] were 87.8 ± 2.1% and 91.7 ± 1.1%.
Take `C#CCN(C)Cc1ccccc1` [Pargyline hydrochloride] + CCCCNC(=O)OCC#CI [3-iodo-2-propynyl butylcarbamate (IPBC)]: the growth yield reads like this: (40 h) 89.3 ± 4.5%; (72 h) 95.5 ± 2.4%.
Taken in the same sequence, the figures for `CN(Cc1ccc(C(C)(C)C)cc1)Cc1cccc2ccccc12` [Butenafine Hydrochloride] + CCCCNC(=O)OCC#CI [3-iodo-2-propynyl butylcarbamate (IPBC)] were 4.13% and 2.73%.
Turning to `CN(C/C=C/c1ccccc1)Cc1cccc2ccccc12` [Naftifine hydrochloride] + CCCCNC(=O)OCC#CI [3-iodo-2-propynyl butylcarbamate (IPBC)], the growth yield was found to be 13.2 ± 3% (40 h) and 50 ± 2.2% (72 h).
For the molecule `c1ccc2c(CC3=NCCN3)cccc2c1` [Naphazoline hydrochloride] + CCCCNC(=O)OCC#CI [3-iodo-2-propynyl butylcarbamate (IPBC)], the growth yield came to 87 ± 1.9% (40 h) and 91.9% (72 h).
For the molecule `CN(C/C=C/C#CC(C)(C)C)Cc1cccc2ccccc12` [Terbinafine] + CCCCNC(=O)OCC#CI [3-iodo-2-propynyl butylcarbamate (IPBC)], the growth yield is, setting by setting: (40 h) 3.18 ± 0.64%; (72 h) 2.94 ± 0.42%.
